Experimental data taken from PubChem BioAssay (Tox21).
Results filed as inconclusive are left out. Where a call stands in place of a potency, no number is given. Some compounds were tested as several samples or in several runs, with calls that do not always agree. Activity calls are given as the source filed them. Calls follow the shape of the dose curve; as a rule, active = well fitted activation curve with a large enough effect in the repeat runs; inconclusive = weak or mixed curves; inactive = flat fitted curve, though single readings scatter.

Experiment: A CellTox Green Cytotoxicity Assay to monitor cytotoxicity in HepG2 cells - 8 hour (AID 1224890); also: nearly all actives have a fitted effect of over 45% in size
Settings: CellTox Green fluorescence; series mostly up to 76.8 µM
From the text: National Center for Advancing Translational Sciences [NCATS]
NIH Chemical Genomics Center [NCGC]
U.S. Environmental Protection Agency [EPA]
National Institutes of Environmental Health Sciences [NIEHS]
National Toxicology Program [NTP]
Cell-based models are critical for drug discovery. Determining the natural cytotoxic effects resulting from test compounds is an essential research activity. A CellTox Green Cytotoxicity Assay to monitor cytotoxicity in real time of continues cell culture during 40 hours of the compound treatment was used to screen Tox21 10K library compounds in HepG2 cells. CellTox Green Cytotoxicity Assay is a nonlytic, homogeneous, biofluorescent method to measure cytotoxicity in cell culture after experimental manipulation. The assay system uses a proprietary asymmetric cyanine dye that is excluded from viable cells but preferentially stains the dead cell's DNA. […] Viable cells produce no appreciable increases in fluorescence. Therefore, the fluorescence signal produced by the binding interaction with dead cell DNA is proportional to cytotoxicity.
The mixture of HepG2 cell suspension and reagents were dispensed at 600cells/6 ul/well in 1536-well tissue culture treated black solid bottom plates using a Multidrop dispenser. After the assay plates were incubated at a 37 C/5% CO2 incubator for 5 hours, 23 nL of compounds dissolved in DMSO, positive and negative controls was transferred to the assay plate by a pintool work station. The plates were incubated at 37 C for 40 hours. The fluorescence intensity were measured at 0h, 8h, 16h, 24h, 32h and 40h time points using ViewLux plate reader during compound treatment.
Potency is read from the fitted curve at half-maximal effect.

Row | SMILES | Potency
1 | O=[N+]([O-])O.O=[N+]([O-])O.[Cd] | inactive
2 | BrC(Br)Br | inactive
3 | Nc1ccc([N+](=O)[O-])cc1Cl | inactive
4 | ClCc1ccc(Cl)cc1Cl | inactive
5 | CCc1cc(C)cc(CC)c1-c1c(OC(=O)C(C)(C)C)n2n(c1=O)CCOCC2 | inactive
6 | O=[N+]([O-])c1ccc(Oc2ccc(C(F)(F)F)cc2[N+](=O)[O-])cc1 | inactive
7 | N#CCCSCCC#N | inactive
8 | CC(C)OS(C)(=O)=O | inactive
9 | O=C1c2ccccc2C(=O)C1C(=O)C(c1ccccc1)c1ccc(Cl)cc1 (stereo not given) | 49 µM (active)
10 | CC[C@H]1C[C@@H]2C[C@H]3c4[nH]c5ccc(OC)cc5c4CCN(C2)[C@@H]13 | inactive
11 | CN(C)[C@@H]1C(=O)C(C(N)=O)=C(O)[C@@]2(O)C(=O)C3=C(O)c4c(O)ccc(Cl)c4[C@@](C)(O)[C@H]3C[C@@H]12 | inactive
12 | C[C@H]1CC[C@@H]2[C@@H](C)[C@H]3[C@H](C[C@H]4[C@@H]5CC=C6CC(O[C@@H]7O[C@H](CO)[C@H](O)[C@H](O[C@@H]8O[C@H](CO)[C@@H](O)[C@H](O)[C@H]8O)[C@H]7O[C@H]7O[C@@H](C)[C@H](O)[C@@H](O)[C@H]7O)CC[C@]6(C)[C@H]5CC[C@]34C)N2C1 (stereo not given in full) | 25.3 µM (active)
13 | CCC(C)c1cc([N+](=O)[O-])cc([N+](=O)[O-])c1OC(=O)C=C(C)C (stereo not given) | inactive
14 | CC1CCC(C(C)C)C(OC(=O)c2ccccc2N)C1 (stereo not given) | inactive
15 | Oc1cc(Cl)c(Cl)c(Cl)c1 | inactive
16 | CCCCCCCCCCCCCCCCCCn1cc[n+](C)c1 | 38.7 µM (active)
17 | CC(C)[C@H](C(=O)O[C@H](C#N)c1cccc(Oc2ccccc2)c1)c1ccc(Cl)cc1 | inactive
18 | ClC1=C(Cl)[C@]2(Cl)[C@H]3[C@H]([C@H]4C=C[C@H]3C4)[C@@]1(Cl)C2(Cl)Cl | inactive
19 | c1ccc(OCC2CO2)cc1 (stereo not given) | inactive
20 | CC(C)C1CCC(Cc2ccc(Cl)cc2)C1(O)Cn1cncn1 (stereo not given) | 54.4 µM (active)

Row | SMILES | Potency
21 | C=COCCCl | inactive
22 | BrC(Br)C(Br)(Br)Br | inactive
23 | CN(C)c1ccc(N=Nc2ccccc2)cc1 | inactive
24 | COP(=O)(CCC(=O)NCO)OC | inactive
25 | COP(=S)(OC)Oc1cc(Cl)c(Br)cc1Cl | inactive
26 | [Hg+2].[I-].[I-] | 15.5 µM (active)
27 | CCOP(=S)(OCC)SCS(=O)(=O)CC | inactive
28 | C1CCC2CCCCC2C1 (stereo not given) | inactive
29 | Nc1ccc(Cc2ccc(N)c(Cl)c2)cc1Cl | inactive
30 | Clc1ccc(C(c2ccc(Cl)cc2)C(Cl)(Cl)Cl)cc1 | inactive
31 | Oc1ccc(C(=C(Cl)Cl)c2ccc(O)cc2)cc1 | inactive
32 | Oc1ccc(C2(c3ccc(O)cc3)c3ccccc3-c3ccccc32)cc1 | inactive
33 | O=c1[nH]c2ccccc2n1C1CCN(CCCC(c2ccc(F)cc2)c2ccc(F)cc2)CC1 | 54.9 µM (active) and inactive
34 | C[C@]12CC[C@@H]3c4ccc(OC(=O)N(CCCl)CCCl)cc4CC[C@H]3[C@@H]1CC[C@@H]2O | inactive
35 | Cc1cc(C)c(C2=C(OC(=O)CC(C)(C)C)C3(CCCC3)OC2=O)c(C)c1 | inactive
36 | Clc1ccc(CSC(Cn2ccnc2)c2ccc(Cl)cc2Cl)cc1 (stereo not given) | inactive
37 | CC(=O)[O-].CC(=O)[O-].[Hg+2] | 3.09 µM (active)
38 | O=[N+]([O-])c1cc(C(F)(F)F)c(Cl)c([N+](=O)[O-])c1Cl | 54.9 µM (active)
39 | COc1cc(C=O)cc2c1[C@H](COC(N)=O)[C@]1(OC(C)=O)ON2C[C@H]2[C@@H]1N2C(C)=O | inactive
40 | C=CC(=O)OCC(COC(=O)C=C)(COC(=O)C=C)COC(=O)C=C | inactive
